This is one part of a sample in which hits are shown more often than they occur.
TTR transcr act – activators of transthyretin transcription; 92,000 tested, 1.3% active; activation, % at 16.7 µM; SH-SY5Y TTR promoter Gaussia luciferase, luminescence; 100% = recombinant luciferase protein wells;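 active = activation above the mean of all tested compounds plus 3 SD, cut at about 9.5% in these data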;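 also: cells exposed to compounds for one day before reading; 0% = median of all test compound wells on the plate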
HuH7 TTR inh – counter-screen for TTR activators: TTR transcription inhibitors in HuH7 cells; HuH7 TTR promoter-Gaussia luciferase reporter, luminescence; shares compounds with TTR transcr act; 1,100 tested, 4% active; inhibition, % at 16.7 µM;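 active = average inhibition above the solvent-only control wells' mean plus 3 SD, cut at about 15% in these data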;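 also: 0% = cells with DMSO only and 100% = cells with inhibitor control FD; inhibitors lower well luminescence so higher value means more inhibition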
TTR act confirm – confirmation of human transthyretin transcription activators. 1,100 tested, under 10 active. activation, % at 16.7 µM. shares compounds with TTR transcr act. AID 1117280. SHSY5Y TTR promoter Gaussia luciferase, luminescence; 100% = purified Lucia enzyme wells, no cells;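 active = mean activation above a set limit taken from the earlier primary screen, cut at about 11% in these data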;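 also: 0% = DMSO-treated cells and 100% = recombinant Lucia luciferase without cells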
Starred values were filed as active, the others as inactive.

SMILES	TTR transcr act	others
CN(Cc1ccccc1)C(=O)OCc1cn(Cc2cc(F)cc(F)c2)nn1	1
C[C@H]1[C@H](NC(=O)c2ccc(Cl)c(Cl)c2)CC[C@@]23CCCN2C(=O)CCC[C@@H]13	0
O=C(N[C@@H](Cc1ccc(Br)cc1)C(=O)O)OCC1c2ccccc2-c2ccccc21	0
COc1ccccc1Cn1nc(C(=O)O)c2ccccc2c1=O	2
O=C(NN1C(=O)C2C3C=CC(C3)C2C1=O)c1ccccc1 (stereo not drawn)	0
O=C(OCc1cn(Cc2c(F)cccc2F)nn1)N1CCCC1	2
Cc1ccc2nc(-c3sc4nc(C)ccc4c3N)[nH]c2c1	-2
CCOC(=O)[C@]12CCCC=C1N(CCCOC)C(=O)[C@@H]2CC(=O)N1CCSCC1	0
COc1ccc(S(=O)(=O)Nc2ccc(C)cn2)cc1	14*	HuH7 TTR inh=-12;TTR act confirm=6
C#CCNC(=O)CSCc1nc(-c2ccc(OCC)cc2)oc1C	1
CCOc1ccccc1NC(=O)CN(C)S(=O)(=O)c1ccc2[nH]c(=O)oc2c1	12*	HuH7 TTR inh=-21;TTR act confirm=0
Cc1ccc(S(=O)(=O)N2C(N)=C(C(=O)NCc3ccc(Br)cc3)C(c3ccc(Cl)cc3)C2C(=O)c2ccccc2)cc1 (stereo not drawn)	0
COc1c2ccoc2c(OC[C@@H](OC(C)=O)C(C)(C)O)c2oc(=O)ccc12	1
O=C(C[C@H]1C[C@@H]2c3cc(NC(=O)c4ccc5c(c4)OCO5)ccc3O[C@@H]2[C@H](CO)O1)NCc1cc(F)ccc1F	17*	HuH7 TTR inh=-15;TTR act confirm=2
COC(=O)CC1C(=O)NCCN1C(=O)OC(C)(C)C (stereo not drawn)	-2
Cc1cc(N2CCN(C(=O)c3ccco3)CC2)n2ncnc2n1	-2
Fc1ccc(Cn2ccc3ccc(-c4ccc5ccn(Cc6ccc(F)cc6)c5c4)cc32)cc1	8
O=C(NC1CCCCN(Cc2ccc(Cl)cc2)C1=O)c1ccc(F)cc1 (stereo not drawn)	1
CCC[C@H]1[C@@H](NC(=O)Nc2ccc3c(c2)OCO3)CC[C@@]23CCCN2C(=O)CCC[C@@H]13	0
COC(=O)[C@@]12CCCCC3=C1N(CCC3)C(=O)[C@H]2CC(=O)NCc1cccc(C(F)(F)F)c1	1
CCOC(=O)[C@@H]1[C@H]2COc3ccc(Br)cc3[C@@H]2N2C(=O)N(c3ccc(F)cc3)C(=O)[C@@]12C	16*	HuH7 TTR inh=-34;TTR act confirm=0
S=C(Nc1ccccc1)OCCN1CCCC12CCC(c1ccccc1)CC2 (stereo not drawn)	1
C=CCCC(=O)N[C@H]1CC[C@@]23CCCN2C(=O)CCC[C@H]3[C@H]1CCC	1
O=C(O)CCc1ccccc1OC(=O)c1ccccc1	1
CCOC(=O)N1CCN(C(=O)C[C@H]2C[C@@]3(C(=O)OC)C(=C[C@H](C4CCCC4)O[C@@H]3C)N(Cc3ccc(Cl)cc3Cl)C2=O)CC1	1
SMILES	TTR transcr act	others
CC1(c2nnnn2Cc2ccccc2)CCC(=O)N1CC(F)(F)F (stereo not drawn)	-1
Cc1cc(C)nc(NCc2ccc(Cl)cc2)n1	-1
C[C@@H]1CCN(C2CC2)S(=O)(=O)c2ccc(N3CC[C@@H](N(C)C)C3)cc2O1	0
CNC(=S)NNC(=O)c1sc(-c2cc(C)on2)nc1C	14*	HuH7 TTR inh=-7;TTR act confirm=-1
COc1ccc2c(c1)[C@@]1(NCCc3c1[nH]c1ccc(OC)cc31)C(=O)N2C	0
CN(CC(=O)Nc1ccccc1Br)C(=O)c1ccncc1	0
CC(=O)Nc1cccc(C(=O)N(CCc2ccccc2)Cc2ccccc2)c1	-2
O=S(=O)(Cc1cc(-c2ccc(Cl)cc2)no1)c1ccccc1	12*	HuH7 TTR inh=-21;TTR act confirm=0
CC(C)(C)OC(=O)N1CCC(N[C@@H](Cc2c[nH]c3ccccc23)C(=O)NCCc2c[nH]c3ccccc23)(C(=O)NC2CCCCC2)CC1	-2
COc1ccc(CN2CN3CCc4ccccc4C3CS2(=O)=O)cc1 (stereo not drawn)	-2
Cc1cc(C)n(CC2CC(=O)N(c3ccc(C)c(Cl)c3)C2=O)n1 (stereo not drawn)	1
O=[N+]([O-])c1ccc(Cn2ccc3ccc(-c4ccc5ccn(Cc6ccccc6)c5c4)cc32)cc1	2
c1ccc(-c2nc3ccccn3c2-c2ccccc2)cc1	-1
Cc1ccc(CN2CCCCC(NC(=O)c3ccc(-c4ccccc4)cc3)C2=O)cc1 (stereo not drawn)	-2
COc1cc(SC)ccc1C(=O)NCCNC(=O)c1nonc1N	14*	HuH7 TTR inh=-28;TTR act confirm=0
Cc1ccc(NC(=O)CCn2ccc([N+](=O)[O-])n2)nc1	29*	HuH7 TTR inh=8;TTR act confirm=1
Cc1ccccc1C(=O)NC1CCCCN(Cc2ccc(Cl)cc2)C1=O (stereo not drawn)	1
C[C@@H]1CCN(C2CC2)S(=O)(=O)c2c(cccc2N2CC[C@@H](O)C2)O1	3
Cn1c(NC(=O)c2ccc(C(C)(C)C)cc2)cc(=O)n(C)c1=O	0
Cc1cccc(OCC(=O)NNS(=O)(=O)c2ccccc2F)c1	16*	HuH7 TTR inh=-4;TTR act confirm=2
CCn1c(SCC(=O)Nc2cccc(OC)c2)nnc1-c1ccc(Cl)cc1	1
CCn1c(SCC(=O)Nc2cccc(OC)c2)nc2ccccc2c1=O	-2
CCCCN(C)C(=O)c1c[nH]c2ccc(S(=O)(=O)N3CCOCC3)cc2c1=O	11*	HuH7 TTR inh=-7;TTR act confirm=1
Nc1nnc(CSCc2ccccc2Cl)s1	0
CCOc1cc2[nH]c(=S)n(CCC(=O)NCc3ccc(OC)cc3)c(=O)c2cc1OCC	26*	HuH7 TTR inh=7;TTR act confirm=-1
SMILES	TTR transcr act	others
COc1ccc(NC(=O)C(c2ccccc2)c2ccccc2)c(OC)c1	1
CCOc1cc(C(=O)NCCc2ccc(S(N)(=O)=O)cc2)cc(OCC)c1OCC	19*	HuH7 TTR inh=0;TTR act confirm=1
Cc1sc2ncnc(Nc3ccc(N4CCOCC4)cc3)c2c1-c1ccccc1	-1
C#CCNC(=O)C[C@H]1C(=O)N(CCCOC)C2=CCCCC[C@]21C(=O)OC	0
CSc1ncccc1C(=O)NNC(=O)c1csc(N2CCOCC2)n1	1
C[C@@H]1CN([C@@H](C)CO)C(=O)c2cc(N(C)C)ccc2O[C@@H](C)CCCCO[C@@H]1CN(C)S(=O)(=O)c1cccs1	14*	HuH7 TTR inh=-6;TTR act confirm=0
COc1ccc(OC)c(CN2C(=O)CN(S(C)(=O)=O)CC2(C)c2nnnn2C2CCCC2)c1 (stereo not drawn)	0
C[C@H]1[C@H](NC(=O)c2cccc(Cl)c2)CC[C@@]23CCCN2C(=O)CCC[C@@H]13	7
CCCCCCCCN1C(=O)[C@H](CC(=O)NCCc2ccccc2OC)C[C@@]2(C(=O)OCC)CCCC=C12	-2
CC(=O)Nc1nc(-c2ccc(Cl)cc2)nc(C)c1C(C)=O	36*	HuH7 TTR inh=-6;TTR act confirm=0
C[C@@H]1CCN(C2CC2)S(=O)(=O)c2ccc(N3CC[C@H](N(C)C)C3)cc2O1	2
COc1cc(CNc2cccc3c2S(=O)(=O)N([C@H](C)c2ccccc2)C[C@@H](COCc2ccccc2)O3)cc(OC)c1OC	0
CCC[C@H]1[C@@H](NC(=O)c2ccc(Cl)cc2)CC[C@@]23CCCN2C(=O)CCC[C@@H]13	1
N/C(=N\OC(=O)c1cccnc1)c1ccc(Cl)cc1Cl	0
CCOc1cc(CNCCN2CCOCC2)ccc1OCc1ccccc1Cl	27*	HuH7 TTR inh=-7;TTR act confirm=-1
O=c1c2cc3cc(Cl)ccc3nc2ncn1Cc1ccc(Oc2ccccc2)cc1	-1
CS(=O)(=O)c1ccccc1C(=O)N(CCc1ccccc1)Cc1ccccc1	-2
O=S1(=O)c2ccc(N3CC[C@H](O)C3)cc2O[C@H]2CCN1C2	4
O=C(COc1ccc(F)cc1Cl)Nc1nnc(-c2ccc(F)c(F)c2)o1	-1

Assay outcomes as filed in PubChem.
